Assay outcomes from PubChem BioAssay.
Most compounds without a hit are left out; they make up all but 6% or so of the library.
D1 antagonist = Antagonist of Human D 1 Dopamine Receptor: qHTS; D(1A) dopamine receptor (Homo sapiens), P21728; HEK293 TREx D1 cells, calcium flux, dopamine EC80; stronger effect = lower value; activity change, negative = inhibition, % at 10 µM; 360,000 compounds, 3.2% hits; AID 504652, 2011; in the data active = activity change below about -30%; also: % is scaled to controls: 0 for no effect and ±100 for the full control effect
Target sequence (P21728 whole entry, looked up): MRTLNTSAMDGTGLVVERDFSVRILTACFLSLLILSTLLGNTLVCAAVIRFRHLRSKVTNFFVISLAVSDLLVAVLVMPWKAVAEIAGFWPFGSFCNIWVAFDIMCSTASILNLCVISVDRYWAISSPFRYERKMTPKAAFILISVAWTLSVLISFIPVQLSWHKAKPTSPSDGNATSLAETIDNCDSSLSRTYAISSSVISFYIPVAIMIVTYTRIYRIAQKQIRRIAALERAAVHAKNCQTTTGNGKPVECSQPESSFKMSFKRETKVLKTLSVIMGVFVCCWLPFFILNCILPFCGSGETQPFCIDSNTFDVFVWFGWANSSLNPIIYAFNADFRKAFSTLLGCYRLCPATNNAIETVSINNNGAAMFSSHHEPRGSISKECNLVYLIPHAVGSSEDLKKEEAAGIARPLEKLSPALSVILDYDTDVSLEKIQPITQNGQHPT
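Kinetic fluorescence of a calcium dye serves as the read-out. D1-expressing Hek293 Trex cells, induced overnight at 30 C, are exposed to compound for 180 s before an EC80 dopamine addition, then read 180 s further.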
D1 potentiator = Potentiators of Human D1 Dopamine Receptor: qHTS; D(1A) dopamine receptor (Homo sapiens), P21728; HEK293 TREx D1 cells, calcium flux, dopamine EC20 potentiation; potentiation, % at 10 µM; 360,000 compounds, 0.036% hits; AID 504651, 2011; in the data active = potentiation above about 30%; also: 0% is about no effect
D3 antag = qHTS of D3 Dopamine Receptor Antagonist: qHTS | D3R cells, DiscoveRx beta-arrestin luminescence, antagonist mode; stronger effect = lower value | max response, negative = inhibition, % | 360,000 compounds, 2.5% hits | AID 652054, 2013; in the data active = max response below about -50%; inconclusive = no clear call, values can overlap the other calls; also: % is scaled to controls: 0 for no effect and ±100 for the full control effect
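Cells plated overnight at 1500 cells/well, then exposed to library compounds with dopamine controls for 90 minutes at 37 degrees C. DiscoveRx reagent added for 30–60 minutes at room temperature; luminescence read, quantitative HTS format.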
DRD3 agonist = qHTS of D3 Dopamine Receptor Agonist: qHTS; D(3) dopamine receptor (Homo sapiens), P35462; D3R DiscoveRx beta-arrestin cells, luminescence, 90 min; max activation, %; 410,000 compounds, 0.58% hits; in the data active = max activation above about 30%; also: 0% is about no effect
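Cells at 1500/well, incubated overnight, then treated with pinned compounds (dopamine as control) for 90 min at 37 degrees C. DiscoveRx reagent added for 30 - 60 minutes at room temperature; luminescence read.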
D1 ag = Allosteric Agonists of the Human D1 Dopamine Receptor: qHTS | activation, % at 2 µM | D(1A) dopamine receptor (Homo sapiens), P21728 | HEK293 T-REx D1 cells, calcium flux, agonist mode | 360,000 compounds, 1% hits; in the data active = activation above about 30%; also: 0% is about no effect
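Agonism was scored from calcium flux recorded over 180 s (1 read/s) after pintool compound addition, following a 10-cycle baseline. Cells were inducible force-coupled HEK293 TREx D1, plated overnight at 30 C and loaded with no-wash calcium dye.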
BCR signal inh = qHTS Assay to Find Inhibitors of Chronic Active B-Cell Receptor Signaling; Potency, µM (titrated, usually from 46.1 µM), for inactives: at the highest dose activity change, negative = inhibition, actives largely listed as inhibitors; 340,000 compounds, 0.05% hits; ABC-DLBCL IkBa-CBG/CBR reporter, luminescence ratio, 4 h; active = well fitted inhibition curve with a large enough effect in the signal ratio, with a control signal flat, not every such curve was filed as active; inconclusive = small, poorly fitted or top-dose-only effect, or effect the other way, or a change in a side signal; the % refers to the signal ratio;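 also: potency is read from the fitted curve at half-maximal effect; plate controls were basal doxycycline-induced cells for no effect and cells given 10 µM MG132 for full effect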
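Doxycycline induced both beetle luciferases in TMD8 lymphoma cells; IKK-driven degradation limits the IkappaBalpha-fused green signal, while red luminescence normalises for cell number and nonspecific effects. Compounds tested up to 46 uM, 4 hrs.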
* hit, by the source's call; ? = inconclusive; . = not tested or not shown; ! = not active in a repeat.

SMILES	D1 antagonist	D1 potentiator	D3 antag	DRD3 agonist	D1 ag	BCR signal inh
Cc1cccc(C)c1NC(=O)COC(=O)c1c2c(nc3ccccc13)/C(=C\c1ccc3c(c1)OCO3)CCC2	-33.5*	-4.6	-57.6*	6.6	94.5*	-10.8%
COC(=O)c1ccc(Sc2ccccn2)c([N+](=O)[O-])c1	-34.3*	-8.6	-3.4	-2.9	1.3	-6.3%
COc1ccc(CCC(=O)NCCS(=O)(=O)N2CCN(c3ccccc3OC)CC2)cc1	-33.0*	1.2	39.2	2.7	19.4	1.2%
CCOC(=O)Cn1c(=O)n(CC2CCCO2)c2nc(-c3ccccc3)nc(C(N)=O)c21 (centres undefined)	12.7	2.5	.	5.8	2.4	.
CCOC(=O)c1ccc(NC(=S)Nc2cccc(N)n2)cc1	-34.2*	-3.7	1.3	-11.7	1.5	?
CC(C)(C)N(NC(=O)Nc1ccc(F)cc1)C(=O)c1ccccc1	14.4	3.1	0.5	-14.2	4.8	-0.6%
C[C@@H](O)[C@H]1C(=O)N2C(C(=O)O)=C(SCCN=CN)C[C@H]12	.	.	.	-1.0	.	.
O=C(NCCc1ccccc1)c1ccc(Cn2c(SCc3cccc(F)c3)nc3cccnc32)cc1	4.5	0.3	.	-21.4	7.5	?
Cc1cccc(C(=O)NNC(=S)NC(=O)c2cccs2)c1	-5.8	-8.5	-3.4	0.7	75.7*	?
Nc1cc2nc3ccccc3oc-2cc1=O	-8.8	-0.2	?	-8.9	33.0*	?
Cc1nc(-c2ccc(F)cc2)c(CC(=O)N(C)CC(=O)Nc2cccc(F)c2)s1	.	.	10.5	2.9	.	.
COc1ccc(C(NC(=O)C2CCN(CCCOc3ccccc3)CC2)c2cccs2)cc1 (centres undefined)	.	.	-74.8*	-11.6	.	.
CCSc1ncc(Cl)c(C(=O)Nc2ccccc2OC)n1	-23.7	1.8	29.6	10.4	4.2	0.6%
CCN(CC(=O)Nc1c(F)cccc1F)C(=O)CSCc1ccc(C)cc1	.	.	15.7	-0.1	.	.
Cc1ccccc1N(CC(=O)NCc1ccco1)C(=O)CCC(=O)Nc1nccs1	-32.4*	-3.1	6.3	6.4	3.3	5.3%
Clc1ccc(-c2c(C3=NCCCN3)nnn2-c2ccc(Cl)cc2)cc1	-38.9*	-6.2	2.0	-0.8	10.5	?
COc1ccccc1NC(=S)NNC(=O)c1cc(C)nn1C	2.8	-1.5	-70.3*	-2.1	2.2	?
CC(=O)OCCCNc1cc(Sc2ccc(Cl)cc2)c2nonc2c1[N+](=O)[O-]	-4.9	-7.0	-118.5*	-18.3	2.3	-3.4%
O=C(NCCCn1ccnc1)c1ccc(NS(=O)(=O)c2ccc(Cl)c(Cl)c2)cc1	-0.1	11.1	-5.5	-11.8	34.2*	17.3%
COc1ccc(S(=O)(=O)N(C(C)=O)c2ccc3oc(=O)sc3c2)cc1	6.7	8.4	-58.6*	2.5	1.5	?
Cc1ccnc2nc(C(=O)OCC(=O)Nc3ccc4c(c3)OCCO4)nn12	.	.	-4.3	-4.7	.	1.0%
CC(C)C(=O)Nc1nnc(SCC(=O)Nc2ccc3c(c2)OCO3)s1	-40.7*	-6.4	8.8	6.0	11.5	-2.4%
COc1ccc([C@H]2CC(=O)C=C(c3ccc(C)c(F)c3)C2)cc1	-28.8	-2.3	?	-1.6	56.3*	?
C/C(=N\Nc1nc2ccccc2[nH]1)c1ccc(C)o1	-51.8*	-8.6	11.1	-7.7	3.0	?
Cc1ccc(C)c(N2CCN(CCCNC(=O)c3cnn(-c4ccccc4Cl)c3C3CCN(C(=O)OC(C)(C)C)CC3)CC2)c1	12.5	0.0	.	-19.7	7.1	.
